According to PubChem BioAssay (NCATS):
Records with an inconclusive call do not appear. Unmarked numbers belong to inactive results. Active and inactive are the calls of the source. The call rests on the fitted dose curve. Bridge positions count the residues as written; N and C are the ends. Square brackets hold non-standard residues; d marks the D form. Peptide text beside a SMILES is read from it. Orn = NCCC[CH](N)C(=O)O; Mpa = O=C(O)CCS

Assay: Primary qHTS for Huh7 cytotoxicity: counterscreen for inhibitors of MERS-S pseudotyped particle cell entry (AID 1479147)
Conditions: cell viability read-out; series mostly up to 57.1 µM; activity change, negative = cytotoxicity: at the top concentration
On the % scale 0 is the no-effect control and ±100 the full control effect.

SMILES | activity change, negative = cytotoxicity | outcome
N#Cc1cc(-c2n[nH]c(-c3ccncc3)n2)ccn1 | -6.56% | 
CC(C)OC(=O)CCC/C=C\C[C@@H]1[C@@H](CC[C@@H](O)CCc2ccccc2)[C@H](O)C[C@@H]1O | -6.62% [at 11.4 µM] | 
Cn1nnnc1SCC1=C(C(=O)O)N2C(=O)[C@H](NC(=O)C(O)c3ccccc3)C2SC1 (stereo not given in full) |  | inactive
C[N+]1(C)C2CC[C@H]1CC(OC(=O)C(O)c1ccccc1)C2 (stereo not given in full) | -12% | 
COC(=O)N[C@H](C(=O)N1CCC[C@H]1C(=O)Nc1ccc([C@@H]2CC[C@@H](c3ccc(NC(=O)[C@@H]4CCCN4C(=O)[C@@H](NC(=O)OC)C(C)C)cc3)N2c2ccc(C(C)(C)C)cc2)cc1)C(C)C |  | inactive
C=CC[N@@+]12CC[C@]34c5ccccc5N5/C=C6\C7N(/C=C(\C53)[C@@H](C[C@@H]41)/C(=C/CO)C2)c1ccccc1[C@@]71CC[N@@+]2(CC=C)C/C(=C\CO)[C@@H]6C[C@@H]12 (stereo not given in full) | -2.49% | 
CNC(=O)c1c(I)c(C(=O)NCC(=O)Nc2c(I)c(C(=O)O)c(I)c(C(=O)NCCO)c2I)c(I)c(N(C)C(C)=O)c1I |  | inactive
C=C1CCN([C@H](C)[C@](O)(Cn2cncn2)c2ccc(F)cc2F)CC1 | -12.6% | 
O=C(OC1C[C@@H]2CC3C[C@@H](C1)N2CC3=O)c1c[nH]c2ccccc12 (stereo not given in full) |  | inactive
O=C(Cn1c(=O)sc2ccc(Cl)cc21)N1CCN(CCO)CC1 |  | inactive
CC(C)[C@H]1CC[C@H](C)C[C@H]1O |  | inactive
CCCCCCCCCCCCCCCCOc1nc2ccc(C)cc2c(=O)o1 |  | inactive
CC(C)(CO)C(O)C(=O)NCCCC(=O)O (stereo not given) |  | inactive
CC1=C(C(=O)OCCN(Cc2ccccc2)c2ccccc2)C(c2cccc([N+](=O)[O-])c2)C(P2(=O)OCC(C)(C)CO2)=C(C)N1 (stereo not given) |  | inactive
CN(C)CC(c1ccc(O)cc1)C1(O)CCCCC1 (stereo not given) |  | inactive
[2H]C([2H])([2H])C(CCC[C@@H](C)[C@H]1CC[C@H]2/C(=C/C=C3\C[C@@H](O)C[C@H](O)C3=C)CCC[C@]12C)C([2H])([2H])[2H] |  | inactive
CCCCCCCCCCCCCCCC(=O)OC1CCCn2c1nc(C)c(CCN1CCC(c3noc4cc(F)ccc34)CC1)c2=O (stereo not given) |  | inactive
NS(=O)(=O)c1ccc(-n2nc(C(F)(F)F)cc2-c2ccc(F)cc2)cc1 | -13.7% | 
COc1ccc(CCNCC(O)COc2cccc(C)c2)cc1OC (stereo not given) |  | inactive
CC1(C)[C@@H]2CC[C@@]1(C)[C@H](OC(=O)CSC#N)C2 | -17.4% | 

SMILES | activity change, negative = cytotoxicity | outcome
CC(C)(CO)[C@@H](O)C(=O)NCCC(=O)NCCSSCCNC(=O)CCNC(=O)[C@H](O)C(C)(C)CO | -2.37% | 
CC(C)(C)NC(=O)[C@H]1CC[C@H]2[C@@H]3CC=C4C=C(C(=O)O)CC[C@]4(C)[C@H]3CC[C@]12C |  | inactive
FC(F)OC(Cl)C(F)(F)F (stereo not given) | 2.42% | 
NC[C@@H]1O[C@H](O[C@H]2[C@H](O)[C@H](O[C@H]3[C@@H](O)[C@H](N)C[C@H](N)[C@H]3O[C@H]3O[C@H](CN)[C@H](O)[C@H](O)[C@H]3N)O[C@@H]2CO)[C@@H](N)[C@@H](O)[C@@H]1O |  | inactive [at 5.34 µM]
CCCC(=O)Nc1ncnc2c1ncn2C1O[C@@H]2COP(=O)(O)O[C@H]2[C@H]1OC(=O)CCC (stereo not given in full) |  | inactive
CCOc1ccc(CC2NC(=O)CCSSCC(C(=O)N3CCCC3C(=O)NC(CCCN)C(=O)NCC(N)=O)NC(=O)C(CC(N)=O)NC(=O)C(C(C)O)NC(=O)C(C(C)CC)NC2=O)cc1 (stereo not given) ([Mpa]Y(Et)ITNCP[Orn]G-NH2; disulfide 1-6; configuration not given here) | -7% | 
C[C@H](NCCc1ccc(O)cc1)[C@H](O)c1ccc(O)cc1 |  | inactive
CN(C)CC(=O)O | 2.19% | 
NCCCC(N)C(=O)O (stereo not given) | -1.59% [at 26.4 µM] | 
C[C@H]1O[C@]2(CS1)CN1CCC2CC1 |  | inactive
CC(C)C(=O)OCC(=O)[C@@]12OC(C3CCCCC3)O[C@@H]1C[C@H]1[C@@H]3CCC4=CC(=O)C=C[C@]4(C)[C@H]3[C@@H](O)C[C@@]12C (stereo not given in full) |  | inactive
C[N+](C)(C)CCOP(=O)([O-])OP(=O)(O)OC[C@H]1OC(n2ccc(N)nc2=O)[C@H](O)[C@@H]1O (stereo not given in full) |  | inactive [at 0.573 µM]
NC(=O)[C@@H]1CC[C@@H]2CN1C(=O)N2OS(=O)(=O)O |  | inactive
NC(Cc1cc(I)c(Oc2cc(I)c(O)c(I)c2)c(I)c1)C(=O)O (stereo not given) | 3.52% [at 26.4 µM] | 
CC1(C)S[C@@H]2[C@@H](N3C(=O)[C@@H](c4ccccc4)NC3(C)C)C(=O)N2[C@H]1C(=O)O | 1.92% | 
O=C(O)C1CCc2cc(C3CCCCC3)c(Cl)cc21 (stereo not given) |  | inactive
O=C(O)CCSC[C@H]1O[C@@H]2O[C@H]3[C@H](O)[C@@H](O)[C@@H](O[C@H]4[C@H](O)[C@@H](O)[C@@H](O[C@H]5[C@H](O)[C@@H](O)[C@@H](O[C@H]6[C@H](O)[C@@H](O)[C@@H](O[C@H]7[C@H](O)[C@@H](O)[C@@H](O[C@H]8[C@H](O)[C@@H](O)[C@@H](O[C@H]9[C@H](O)[C@@H](O)[C@@H](O[C@H]1[C@H](O)[C@H]2O)O[C@@H]9CSCCC(=O)O)O[C@@H]8CSCCC(=O)O)O[C@@H]7CSCCC(=O)O)O[C@@H]6CSCCC(=O)O)O[C@@H]5CSCCC(=O)O)O[C@@H]4CSCCC(=O)O)O[C@@H]3CSCCC(=O)O | 2.87% | 
O=S(=O)(O)CCCS(=O)(=O)O |  | inactive
CC(=O)O[C@]1(C(C)=O)CC[C@H]2[C@@H]3C[C@H](C)C4=CC(=O)C=C[C@]4(C)[C@@]3(F)[C@@H](O)C[C@@]21C | -5.12% | 
CN(CCCCCCCCCCN(C)C(=O)Oc1cccc([N+](C)(C)C)c1)C(=O)Oc1cccc([N+](C)(C)C)c1 |  | inactive
